Records with an inconclusive call do not appear. A call without a number means that no potency is given here. A number with no mark means an inactive call. The source made the active and inactive calls. Calls come from the whole dose curve; as a rule, active = well fitted curve in the direction sought with a large enough effect; inconclusive = small, poorly fitted or top-dose-only effect, or another doubt; inactive = no such curve, though single readings can be large; an effect the other way counts as inactive or inconclusive.
Tests used:
CRL-7250 = normal cell line; assay: Cytotoxic Profiling of Annotated Libraries Using Quantitative High-Throughput Screening (AID 1296008); conditions: Five cell lines viability, CellTiter-Glo ATP luminescence, 48-72 h; max response: hits give low values; note: nearly all actives have a fitted effect of over 60% in size
Procedure, shortened: (§1)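 Cytotoxicity was measured as CellTiter-Glo ATP luminescence, read after 10 min at room temperature. Compound treatment of the cells lasted 48 or 72 hr at 37 degrees Celsius in a qHTS format.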

HEK293 = assay: as above; conditions: Five cell lines viability, CellTiter-Glo ATP luminescence, 48-72 h; max response: hits give low values
Procedure, shortened: as §1

HaCat [1] = assay: as above; conditions: Five cell lines viability, CellTiter-Glo ATP luminescence, 48-72 h; max response: hits give low values
Procedure, shortened: as §1

KB-3-1 = assay: as above; conditions: Five cell lines viability, CellTiter-Glo ATP luminescence, 48-72 h; max response: hits give low values
Procedure, shortened: as §1

NIH3T3 = assay: as above; conditions: Five cell lines viability, CellTiter-Glo ATP luminescence, 48-72 h; max response: hits give low values
Procedure, shortened: as §1

MCC-13 = assay: qHTS assay to identify novel small-molecules to repurpose for Merkel cell carcinoma treatment (AID 1296009); conditions: MCC and control cell lines, CellTiter-Glo viability, 72 h; series mostly up to 46 µM; note: nearly all actives have a fitted effect of over 60% in size
Procedure, shortened: (§2)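 Cell viability measured by CellTiter-Glo following 72 hr compound treatment at 37 degree celsius, with NPC and MIPE libraries tested in 8- and 11-point concentration series.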

MCC-26 = assay: as above; conditions: MCC and control cell lines, CellTiter-Glo viability, 72 h; series mostly up to 46 µM
Procedure, shortened: as §2

MKL-1 = assay: as above; conditions: MCC and control cell lines, CellTiter-Glo viability, 72 h; series mostly up to 46 µM
Procedure, shortened: as §2

MKL-2 = assay: as above; conditions: MCC and control cell lines, CellTiter-Glo viability, 72 h; series mostly up to 46 µM
Procedure, shortened: as §2

UISO = assay: as above; conditions: MCC and control cell lines, CellTiter-Glo viability, 72 h; series mostly up to 46 µM
Procedure, shortened: as §2

WaGa = assay: as above; conditions: MCC and control cell lines, CellTiter-Glo viability, 72 h; series mostly up to 46 µM
Procedure, shortened: as §2

C33A = assay: Primary qHTS to identify gynecologic anti-cancer compounds using libraries of approved drugs and bioactive compounds (AID 1345084); conditions: Gynecologic cancer cell panel viability, ATPlite luminescence, 48 h; series mostly up to 57.5 µM; note: nearly all actives have a fitted effect of over 55% in size
Procedure, shortened: (§3)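 Five-point cytotoxicity, 48 h drug exposure at 37 C, 5% CO2, on cells seeded 16 h beforehand. ATP content read by ATPlite luminescence.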

CASKI = assay: as above; conditions: Gynecologic cancer cell panel viability, ATPlite luminescence, 48 h; series mostly up to 57.5 µM
Procedure, shortened: as §3

Es-2 = assay: as above; conditions: Gynecologic cancer cell panel viability, ATPlite luminescence, 48 h; series mostly up to 57.5 µM
Procedure, shortened: as §3

HeLa = assay: as above; conditions: Gynecologic cancer cell panel viability, ATPlite luminescence, 48 h; series mostly up to 57.5 µM
Procedure, shortened: as §3

W2 = assay: qHTS profiling for inhibitors of Plasmodium falciparum proliferation (AID 504749); note: nearly all actives have a fitted effect of over 60% in size; note: potency is the fitted concentration of half-maximal effect; conditions: P. falciparum in erythrocytes, SYBR Green DNA, 72 h; series mostly up to 28.7 µM
Procedure, shortened: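 In a 72 h erythrocytic culture (37 C, humidified, 5% CO2) at 2.5% hematocrit and 0.3% starting parasitemia, compounds were tested; SYBR Green I in detergent lysis buffer stained parasite DNA overnight.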

CAOV3 = assay: Primary qHTS to identify gynecologic anti-cancer compounds using libraries of approved drugs and bioactive compounds (AID 1345084); conditions: Gynecologic cancer cell panel viability, ATPlite luminescence, 48 h; series mostly up to 57.5 µM; note: nearly all actives have a fitted effect of over 55% in size
Procedure, shortened: as §3

HACAT [2] = assay: qHTS assay to identify novel small-molecules to repurpose for Merkel cell carcinoma treatment (AID 1296009); conditions: MCC and control cell lines, CellTiter-Glo viability, 72 h; at 44.8 µM (top of the series) unless noted; note: nearly all actives have a fitted effect of over 60% in size
Procedure, shortened: as §2

Row | SMILES | max response (CRL-7250) | max response (HEK293) | max response (HaCat [1]) | max response (KB-3-1) | max response (NIH3T3) | Potency (MCC-13) | Potency (MCC-26) | Potency (MKL-1) | Potency (MKL-2) | Potency (UISO) | Potency (WaGa) | Potency (C33A) | Potency (CASKI) | Potency (Es-2) | Potency (HeLa) | Potency (W2) | outcome (CRL-7250) | Potency (CAOV3) | outcome (HaCat [1]) | outcome (HACAT [2])
1 | CN(C)CCC[C@@]1(c2ccc(F)cc2)OCc2cc(C#N)ccc21 | -3.32% | -9.91% | -13.9% | -13.4% | 0.771% | inactive | inactive | inactive | inactive | inactive | inactive | inactive | inactive | inactive | inactive |  |  |  |  | 
2 | CCCCC(CC)COC(=O)c1ccc(N(C)C)cc1 (stereo unspecified) |  | -4.34% | -11.9% | 0.633% | 4.63% | inactive | inactive | inactive | inactive | inactive | inactive | inactive | inactive | inactive | inactive | inactive | inactive | inactive |  | 
3 | CC(=O)OCC1=C(C(=O)O)N2C(=O)[C@@H](NC(=O)CSc3ccncc3)[C@H]2SC1 | -1.6% | 4.22% | 0.118% | 2.34% | 1.18% | inactive | inactive | inactive |  | inactive |  | inactive | inactive | inactive | inactive |  |  | inactive |  | 
4 | C/C=C/C=N/NC(=O)c1ccncc1 | -0.246% | -6.37% | 0.247% | -15.9% | -0.451% | inactive | inactive |  |  |  |  | inactive | inactive | inactive | inactive | inactive |  | inactive |  | 
5 | CNCCc1ccccn1 |  | -1.02% | -8.27% | 5.51% | -2.69% | inactive | inactive | inactive | inactive | inactive | inactive | inactive | inactive | inactive | inactive | inactive | inactive |  |  | 
6 | CC(C)Nc1cccnc1N1CCN(C(=O)c2cc3cc(NS(C)(=O)=O)ccc3[nH]2)CC1 |  | -14.8% | 0.0011% | -4.88% | -1.79% | inactive | inactive | inactive | inactive | inactive | inactive | inactive | inactive | inactive | inactive | 9.53 µM (active) | inactive |  |  | 
7 | CCCCN1C[C@H](O)[C@@H](O)[C@H](O)[C@H]1CO | -12.1% | -7.96% | -19.6% | 15.3% | -2.42% | inactive | inactive | inactive | inactive | inactive | inactive | inactive | inactive | inactive | inactive |  |  |  |  | 
8 | Cc1cc(-c2ccccc2)nnc1NCCN1CCOCC1 | -17.2% | 1.05% | -33.8% | -13.9% | -3.42% | inactive | inactive | inactive | inactive | inactive | inactive | inactive | inactive |  | inactive |  |  | inactive |  | 
9 | Cc1cccc(C)c1NC(=O)c1ccccc1C(=O)O |  | 0.24% | 1.31% | -0.148% | -5.01% | inactive |  | inactive | inactive | inactive | inactive | inactive | inactive | inactive | inactive | inactive | inactive | inactive |  | 
10 | CC(C)[N+](C)(C)CC(O)COc1cccc2ccccc12 (stereo unspecified) | -19.4% | -10.5% | -6.06% | -4.04% | -0.944% | inactive | inactive | inactive | inactive | inactive |  | inactive | inactive | inactive | inactive | inactive |  |  |  | 
11 | CC(=O)O[C@H]1C[C@@H]2CC[C@@H]3[C@H](CC[C@@]4(C)[C@H]3C[C@H]([N+]3(C)CCCCC3)[C@@H]4OC(C)=O)[C@@]2(C)C[C@@H]1N1CCCCC1 | -0.866% | 1.01% | 3.88% | -0.262% | 3.84% | inactive | inactive | inactive | inactive | inactive | inactive | inactive | inactive | inactive | inactive | 12 µM (active) |  | inactive |  | 
12 | COc1cc(N)c(Cl)cc1C(=O)NC1CCN(Cc2ccccc2)CC1 |  | -8.36% | 1.83% | 3.83% | -4.33% | inactive | inactive | inactive | inactive | inactive | inactive | inactive | inactive | inactive | inactive |  | inactive |  |  | 
13 | O=C(O)c1ccc(S(=O)(=O)N(Cl)Cl)cc1 | 3.6% | 3.96% | -0.853% | -9.69% | -3.94% | inactive | inactive | inactive | inactive | inactive | inactive | inactive | inactive | inactive | inactive | inactive |  | inactive |  | 
14 | CCOCCn1c(N2CCCN(C)CC2)nc2ccccc21 | -16.3% | -5.73% | 1.76% | -16.6% | -0.586% | inactive | inactive | inactive | inactive | inactive | inactive | inactive | inactive | inactive | inactive | 4.78 µM (active) |  | inactive |  | 
15 | CN1CCN(C2=Nc3ccccc3Sc3ccc(Cl)cc32)CC1 | -8.62% | -15.3% | -2.52% | -8.12% | -1.36% | inactive | inactive | inactive | inactive | inactive |  | inactive | inactive | inactive | inactive | 3.79 µM (active) |  | inactive |  | 
16 | CC1=C(C(=O)O)N2C(=O)[C@@H](NC(=O)[C@H](N)c3ccccc3)[C@H]2SC1 | -2.3% | -2.48% | 2.08% | 11.5% | 1.34% | inactive | inactive | inactive | inactive | inactive | inactive | inactive | inactive | inactive | inactive | inactive |  | inactive |  | 
17 | FC1(F)C(F)(F)C(F)(F)C2(F)C(F)(F)C(F)(F)C(F)(F)C(F)(F)C2(F)C1(F)F (stereo unspecified) | 4.26% | 3.06% | 0.333% | 4.98% | 1.4% | inactive | inactive | inactive | inactive | inactive | inactive | inactive | inactive | inactive | inactive | inactive |  | inactive |  | 
18 | CCCCCCCCCCCCCCCCO | -12.4% | 1.14% | -1.51% |  | -5.1% | inactive | inactive | inactive | inactive | inactive | inactive | inactive | inactive | inactive | inactive | inactive |  |  |  | 
19 | CC(O)Cn1cnc2c1c(=O)n(C)c(=O)n2C (stereo unspecified) | 2.85% | 1.15% | -17.4% |  | -9.57% | inactive | inactive | inactive | inactive | inactive | inactive | inactive | inactive | inactive | inactive |  |  |  |  | 
20 | O=C(NCCc1c[nH]c2ccccc12)c1cccnc1 | 2.2% | -10.1% | -2.67% | -10.3% | 0.897% | inactive |  | inactive | inactive | inactive | inactive | inactive | inactive |  | inactive | inactive |  | inactive |  | 
21 | Cl/C(=C\n1cncn1)c1ccc(Cl)cc1Cl |  | -2.88% | -4.78% |  | 0.11% | inactive | inactive | inactive | inactive | inactive | inactive | inactive | inactive | inactive |  | inactive | inactive | inactive |  | 
22 | CC(C)Cn1cnc2c1c(=O)n(C)c(=O)n2C |  | -0.637% | -0.147% | -13.7% | 1.58% | inactive |  | inactive | inactive | inactive | inactive | inactive | inactive | inactive |  | inactive | inactive | inactive |  | 
23 | O=C(O)Cc1csc(-c2ccc(Cl)cc2)n1 | -17.8% | -0.458% | -16.3% |  | 1.14% | inactive | inactive | inactive | inactive | inactive | inactive | inactive | inactive | inactive | inactive | inactive |  | inactive |  | 
24 | Cc1cn([C@H]2C[C@H](F)[C@@H](CO)O2)c(=O)[nH]c1=O |  | 0.5% |  |  | -16.7% | inactive | inactive | inactive | inactive | inactive | inactive | inactive | inactive | inactive | inactive |  | inactive | inactive | inactive | inactive
25 | CC(=O)NCCCCCC(=O)O | -1.79% | 1.53% | -2.92% |  | -7.1% | inactive | inactive | inactive | inactive | inactive | inactive | inactive | inactive | inactive | inactive | inactive |  | inactive |  | 
26 | OCc1ccccn1 | -1.84% | -1.39% |  |  | -14.5% | inactive | inactive | inactive | inactive | inactive | inactive | inactive | inactive | inactive | inactive | inactive |  | inactive | inactive | inactive
27 | CCCCCCCCCCCCSCCOCCO | 2.82% | -0.323% | 0.693% |  | -3.9% | inactive | inactive |  | inactive | inactive | inactive | inactive | inactive | inactive | inactive | inactive |  |  |  | 
